Screen size: about 340,000 compounds; about 930 (0.27%) were called active. This is one part of a sample in which actives are shown more often than they occur. Values without a mark were called inactive.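 Rule for the calls: active = inhibition above the screen-wide average of all tested compounds plus 3 SD (cut at about 25% in these data); inactive = the rest.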

In this assay the target is Platelet-activating factor acetylhydrolase IB subunit alpha1 (Homo sapiens) (UniProt Q15102). Nature of the assay: inhibition of PAF acetylhydrolase 1B subunit 3 – biochemical, fluorescence polarization, human, primary screen (AID 492972).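 Note: 0% = enzyme with DMSO only and 100% = wells lacking PAFAH1B3 protein.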 The following applies: recombinant PAFAH1B3, FP-rhodamine probe, at 3.39 µM, active compounds read high.
Chain of Platelet-activating factor acetylhydrolase IB subunit alpha1 (Homo sapiens) (Q15102 whole entry, looked up): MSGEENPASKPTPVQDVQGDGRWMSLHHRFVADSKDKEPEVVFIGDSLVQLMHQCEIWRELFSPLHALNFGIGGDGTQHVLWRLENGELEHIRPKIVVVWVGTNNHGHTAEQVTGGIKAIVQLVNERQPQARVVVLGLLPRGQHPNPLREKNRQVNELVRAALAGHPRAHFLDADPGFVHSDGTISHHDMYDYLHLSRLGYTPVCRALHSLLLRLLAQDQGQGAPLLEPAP
As for `O=C(Nc1nccs1)C1CCN(S(=O)(=O)c2ccc(Cl)c(C(F)(F)F)c2)CC1`, the inhibition (in general, the drop in the measured response relative to a control, in per cent) was 7.86%. As to `Cc1c(-c2nn(C)c(=O)c3ccccc23)oc2ccc(F)cc2c1=O`, the inhibition is 37.7% (active). For `O=C(NCc1cccnc1)c1ccc(CS(=O)(=O)c2ccc(Br)cc2)o1`, the inhibition was 2.95%.

In the case of `Cc1ccc(C)c(S(=O)(=O)N2CCN(C(=O)Nc3ccccc3)CC2)c1`, the inhibition is 3.11%.

Consider `COc1ccc(-c2cc3n(n2)CCc2nc4ccccc4n2-3)cc1`, for which the inhibition is 1.18%.

Regarding `Cn1ncc2c(N3CCCCC3)nc(NCCCO)nc21`, the inhibition was 8.53%.

Turning to `COc1ccc(S(=O)(=O)N2CCOCC2)cc1NC(=O)Cc1coc2cc(C)ccc12`, the inhibition is 9.79%. On to `O=C(COc1ccc(S(=O)(=O)NCc2ccccc2)cc1)N1CCOCC1`, for which the inhibition was -1.1%. In the case of `O=C(/C=C/c1ccc2c(c1)OCCO2)c1ccc(O)cc1`, the inhibition was -1.41%. As to `CCCC1OC23CCCCC2C(C#N)(C#N)C1(C#N)C(=N)O3` (centres undefined), the inhibition was 27.8% (active). On to `COC(=O)c1ccccc1NC(=O)CSc1n[nH]c(-c2ccncc2)n1`, for which the inhibition was -3.63%. For the compound `CCN(CC)CCCC(C)n1c2nc(=O)[nH]c(=O)c-2nc2cc(Cl)ccc21` (centres undefined), the inhibition is 57.6% (active). As to `CCCCCNC(=O)C1c2ccccc2Oc2ccccc21`, the inhibition was -4.51%. Regarding `COC(=O)C1=C[C@@H](C(=O)OC)[C@@H]2C3=C(C(=O)[C@]2(C)NC(=O)c2ccccc2)[C@H](C)n2c(=O)n(C)c(=O)n2[C@@H]3C1`, the inhibition is 4.02%. As to `Cc1ccc(F)cc1NC(=O)Cc1nn(C)c(=O)c2ccccc12`, the inhibition was -8.34%. For `CC(C)c1ccc(-c2nn[nH]n2)cc1`, the inhibition is 5.47%. Next, `CN(C(=O)c1cccc(NC(=O)Cc2cccc(NC(=O)C3CCCN(C(=O)C4CC4)C3)c2)c1)C1CCC1` (centres undefined): 1.82%. Turning to `Cn1c(Cc2cccs2)nnc1SCC(=O)Nc1ccccc1`, the inhibition is 10.8%. As for `COc1ccc(C(=O)NC(=S)N2CCCCC2c2cccnc2)cc1OC` (centres undefined), the inhibition is -1.07%.

On to `O=C(Nc1ccc(OC(F)(F)F)cc1)c1ccc2c(c1)no[n+]2[O-]`, for which the inhibition is 51.2% (active).

As for `CCC(C(=O)Nc1ccc(C(C)C)cc1)c1ccccc1` (centres undefined), the inhibition was -2.07%. Take `COc1ccc([N+](=O)[O-])cc1NCC(=O)c1ccc(C)cc1`: the inhibition was 8.91%.

Regarding `COc1ccc(C(=O)OCC(=O)c2ccc(C)c(S(=O)(=O)N3CCOCC3)c2)cc1OC`, the inhibition is 14%. Turning to `c1ccc(-c2c[nH]c(-c3ccccc3)c2)cc1`, the inhibition was 3.23%. In the case of `CSCCC(NC(=O)COc1ccccc1)C(=O)Nc1ccc(C)cc1` (centres undefined), the inhibition is 3.02%. Regarding `CC(C)C(=O)Nc1oc(-c2ccccc2)cc1C#N`, the inhibition is 1.75%.

For the compound `O=C(Nc1nc(-c2ccco2)c(-c2ccco2)s1)c1ccco1`, the inhibition is 15.7%. `O=C(Cn1nc([N+](=O)[O-])nc1Br)NC1CCCCC1`: the inhibition was 11%.

Turning to `NC(=O)[C@H]1CC2(CC(c3cccc(NC(=O)[C@H]4CCC(=O)N4)c3)=NO2)CN1C(=O)c1ccccc1C(=O)c1ccccc1` (some centres undefined), the inhibition was -3.78%. Take `Cc1c(C(=O)O)nnn1-c1nonc1N`: the inhibition was 3.33%.

For the compound `CCNS(=O)(=O)c1ccc(CCC(=O)N2CCN(c3cc(Cl)ccc3C)CC2)cc1`, the inhibition was 8.42%. Consider `O=C1C=C(NS(=O)(=O)c2ccccc2)C(=O)c2ccccc21`, for which the inhibition was 13.3%. Consider `CCOC(=O)c1[nH]c2ccccc2c1N=C(C)N(CC)CC`, for which the inhibition was 9.46%.

With `CC(=O)Nc1ccc(NC(=O)C2CCCN(S(=O)(=O)c3ccc(Cl)cc3)C2)cc1` (centres undefined), the inhibition is 4.7%. In the case of `N#CC(Cc1cc2ccccc2n1S(=O)(=O)c1ccccc1)OCc1ccccc1` (centres undefined), the inhibition was 4.5%. As for `CNC(=S)N/N=C/c1cn(Cc2ccc(C)cc2)c2ccccc12`, the inhibition was 3.79%. The figure for `O=C(Oc1cccc(N2C(=O)C3C4c5ccccc5C(c5ccccc54)C3C2=O)c1)c1ccco1` (centres undefined) is 12.6%; for `CC(C)(C)OC(=O)N1CCC(C(=O)Nc2cccc(C(=O)NCCc3ccccc3)c2)CC1` it is -4.3%.

Regarding `COCCNC(=O)Nc1ccc2nc(-c3ccco3)c(-c3ccco3)nc2c1`, the inhibition is 26.5% (active).

Consider `COc1ccc(C2=Nn3c(nnc3-c3ccccc3OC)SC2)cc1OC1CCCC1`, for which the inhibition is 38.3% (active). Consider `COc1cccc2c1C(=O)c1c(O)c3c(c(O)c1C2=O)CC(O)(C(C)=NNC(=O)c1ccc(Cl)c(Cl)c1)CC3OC1CC(N)C(O)C(C)O1` (centres undefined), for which the inhibition is 44.5% (active).

On to `CN(C)CCCCCN(C)Cc1cc2ccccc2o1`, for which the inhibition is 3.58%. Turning to `Cc1cc(C)n(C(=O)CCNC(=O)c2ccccc2Cl)n1`, the inhibition is -1.83%. Take `Cc1nc(NC(CC(C)C)C(=O)O)c2nc(C)oc2n1` (centres undefined): the inhibition is 7.36%. On to `CC(=O)Nc1ccc(S(=O)(=O)N2CCC(C(=O)N[C@@H](Cc3ccccc3)C(=O)O)CC2)cc1`, for which the inhibition is -0.21%. Turning to `CC(C)CC[n+]1ccn(C2=C([O-])c3ccccc3C(=O)/C2=N\S(=O)(=O)c2ccccc2)c1`, the inhibition is 34.1% (active). With `O=C1Nc2ccc([N+](=O)[O-])cc2C1=Nc1cccc(CO)c1`, the inhibition is 31.8% (active). `CCCCN=C1C([N+](=O)[O-])=CC=C2C1=NC1(CCCCC1)N2O`: the inhibition was 7.2%.

On to `Fc1c(F)c(C(F)(F)F)c(F)c(F)c1N1CCN(c2ccc3nnc(C(F)(F)F)n3n2)CC1`, for which the inhibition was 6.38%.

With `CCC(C)NC(=O)CN(C1CCCCC1)S(C)(=O)=O` (centres undefined), the inhibition was -2.01%. The figure for `CC1=Nn2c(nnc2-c2ccccc2)SC1` is 6.68%.

Consider `COc1ccc(C(C)=O)cc1COC(=O)Cn1cnc2ccccc2c1=O`, for which the inhibition was 6.33%. Take `O=C(O)c1ccc(Cn2cnc3c(=S)nc[nH]c32)cc1`: the inhibition was -3%.

With `Cc1cc(OCCN2CCCC2)cc(C(C)C)c1`, the inhibition was 3.65%.

For the compound `C/C(=N\Nc1ccc(Cl)nn1)c1ccccc1O`, the inhibition is 4.6%.

`Cc1cc(C(=O)N/N=C/c2ccc(O)c([N+](=O)[O-])c2)c(C)n1-c1ccc(F)cc1`: the inhibition is 9.16%. Take `CCc1ccc(OCC(=O)NCC(c2ccc(Cl)cc2)N2CCCCC2)cc1` (centres undefined): the inhibition is 1.46%.

`CN1C(c2ccc(F)cc2)=CS/C1=C(/C#N)c1nnc2n1-c1ccccc1SC2`: the inhibition is 25.7% (active). Take `Cc1cccc(N=C2NC(=O)/C(=C/c3cn(C)c4ccccc34)S2)c1`: the inhibition was 31.3% (active). Regarding `CCC(C)N1C(=S)SC(C)(C)C1N(O)C(=O)NC1CCCCC1` (centres undefined), the inhibition is 3.27%. Consider `COc1cccc(N(CC(=O)NCCSc2ccccn2)S(C)(=O)=O)c1`, for which the inhibition is 12.7%. The figure for `O=P(c1ccc2c(c1)OCCO2)(N1CCOCC1)N1CCOCC1` is 6.13%; for `CCN1CCc2nc(NC(=O)c3cc(F)c(F)cc3Cl)sc2C1` it is 1.2%; for `O=C1c2cccc(OCC(=O)N3N=C(c4cccs4)CC3c3ccc(F)cc3)c2CCN1Cc1ccccc1` (centres undefined) it is 3.19%. As to `CN1/C(=c2/s/c(=C3/C(=O)N(c4ccccc4)NC3=Nc3ccccc3)n(C)c2=O)C(C)(C)c2ccccc21`, the inhibition was 6.84%. The figure for `O=C1Nc2c(Br)cc(Br)cc2C1(O)N1CCOCC1` (centres undefined) is 38% (active). For the compound `Clc1cc(NC2CCCCC2)ncn1`, the inhibition was 6.06%. The figure for `O=c1[nH]cccc1-c1nc2ccccc2n1Cc1ccc(Cl)cc1` is 6.48%; for `CCOc1cccc(/C=N/N2C(=O)CSC2=S)c1O` it is 13.7%.

For `Cn1ncc2c(Nc3cccc4ccccc34)ncnc21`, the inhibition is -1.17%. With `CN(Cc1ccccc1)C(=O)C1CCCN(c2ncnc3c2nc2n3CCCCC2)C1` (centres undefined), the inhibition is 3.41%. Next, `CC(NC(=O)COc1cccnc1[N+](=O)[O-])c1ccc(Cl)cc1Cl` (centres undefined): 9.45%; `COc1ccccc1NS(=O)(=O)N(C)C`: -5.67%; `CCSC(C)CC1C/C(=N/O)c2c(C)noc2C1` (centres undefined): 4.48%. For the compound `CN(C)[C@@H]1C(=O)C(C(N)=O)=C(O)[C@@]2(O)C(=O)C3=C(O)c4c(O)ccc(Cl)c4[C@@H](O)[C@H]3C[C@@H]12`, the inhibition is 11%. The figure for `Cc1ccc(-c2noc(CNC(=O)c3ccoc3C)n2)cc1` is 7.91%. The figure for `O=C(Nc1cccn(Cc2ccccc2Cl)c1=O)NC1CCCCC1` is -6.16%; for `CC(=O)OC1CCC2(C)C(=CCC3C4CC(=O)N(O)C(=O)C4(C)CCC32)C1` (centres undefined) it is 1.29%; for `O=C(NCCc1ccccc1)Oc1ccc(Cl)cc1` it is 2.38%.

As to `CN1CCN(/N=C2/C(=O)Nc3ccc([N+](=O)[O-])cc32)CC1`, the inhibition is 1.85%.

As for `CCN1C(=O)[C@H]2[C@@H](c3ccc(SC4CCCCC4)c(OC)c3)N[C@@](Cc3ccccc3)(C(=O)OC)[C@H]2C1=O`, the inhibition was -5.41%.

In the case of `COc1ccc(C)cc1S(=O)(=O)N(CC(=O)Nc1cccc([N+](=O)[O-])c1)c1ccc(C)cc1`, the inhibition was -21.3%. In the case of `COc1cc(NC(=O)COC(=O)c2ccc([N+](=O)[O-])s2)cc(OC)c1OC`, the inhibition was 23.3%. Next, `CN(N)c1nc(N2CCCC2)nc(N2CCCC2)n1`: -3.46%; `CCCCCC(=O)Nc1ccc(-c2cn3cccnc3n2)cc1`: 8.1%; `CC(=O)Nc1ccccc1OC(C)C(=O)N1CCC(C)CC1` (centres undefined): 1.25%. For the compound `O=C(CN1C(=O)NC2(CCCCCC2)C1=O)NC1CC1`, the inhibition was 8.06%. Next, `c1coc(-c2nc3nc4ccccc4n3nc2-c2ccco2)c1`: 41.5% (active); `O=C(O)/C=C/c1ccc(OCCCF)cc1`: 9.5%.

For the origin of these results see PubChem BioAssay AID492972 (The Scripps Research Institute Molecular Screening Center, 2010).
